SENP7 block = blocks the human protease SENP7; Q9BQF6; recombinant SENP7, Z-RLRGG-aminoluciferin luminescence, 40 min; inhibition, % at 5 µM; actives 1.5% (n = 330,000);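 active = inhibition above about 50% at the single test dose, limit read from the data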;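 note: plate controls were DMSO with enzyme for no effect and no enzyme buffer wells for full effect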
Target sequence (Q9BQF6 706-1050 limits assumed): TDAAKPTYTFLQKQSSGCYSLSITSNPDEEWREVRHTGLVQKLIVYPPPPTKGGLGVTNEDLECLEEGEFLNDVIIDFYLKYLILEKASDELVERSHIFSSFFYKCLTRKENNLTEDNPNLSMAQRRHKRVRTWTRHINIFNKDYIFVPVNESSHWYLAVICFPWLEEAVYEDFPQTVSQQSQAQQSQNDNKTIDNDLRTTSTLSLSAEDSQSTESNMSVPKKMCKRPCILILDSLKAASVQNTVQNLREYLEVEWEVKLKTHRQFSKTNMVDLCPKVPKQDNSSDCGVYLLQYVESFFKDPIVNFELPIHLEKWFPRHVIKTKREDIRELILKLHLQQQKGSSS
SENP8 block-1 = SENP8 (human) protease inhibition | inhibition, % at 20 µM | Q96LD8 | actives 0.64% (n = 360,000) | recombinant SENP8, Nedd8 substrate fluorescence; in the data active = inhibition mostly above about 40%, no sharp cut-off; inactive = mostly below about 27%
Platelet DG rel = platelet dense granule release activity; human platelet-rich plasma, SFLLRN dense granule ATP release, luminescence; inhibition, %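 (compounds screened at 7.5 µM in platelet-rich plasma)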; actives 0.22% (n = 300,000);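 active = mean replicate score, as percent of positive control, at or above 50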
SENP8 block-2 = inhibitors of human SENP8 protease | inhibition, % at 10 µM | actives 1.2% (n = 330,000) | Q96LD8 | purified SENP8, Z-RLRGG-aminoluciferin cleavage, luminescence; in the data active = inhibition above about 50%
SENP6 block = SENP6 protease inhibition | Q9GZR1 | Recombinant SENP6 catalytic domain, aminoluciferin luminescence | inhibition, % at 10 µM | actives 1.8% (n = 330,000) | AID 2599;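 active = inhibition above about 50% at the single tested dose, limit read from the data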;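 note: plate controls were DMSO wells with enzyme for no effect and DMSO wells lacking enzyme for full effect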
SENP8 confirm = human SENP8 inhibition, confirmed; Recombinant SENP8, Z-RLRGG-aminoluciferin luminescence, 60 min; inhibition, % at 12.5 µM; shares compounds with SENP7 block; actives 40% (n = 6,200);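 active = mean inhibition across replicates above about 50%, limit read from the data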
SENP6 confirm = confirmation of human SENP6 protease inhibitors. shares compounds with SENP7 block. recombinant SENP6, Z-RLRGG-aminoluciferin luminescence. inhibition, % at 12.5 µM. actives 58% (n = 6,200). AID 488915
SENP7 conf = human SENP7 inhibition, confirmed | recombinant SENP7, Z-RLRGG-aminoluciferin luminescence, 40 min | inhibition, % at 12.5 µM | shares compounds with SENP7 block | actives 69% (n = 6,200)
Casp3 select = inhibits human caspase-3 in SENP selectivity test; actives 60% (n = 6,200); AID 488918; shares compounds with SENP7 block; purified caspase-3, Z-DEVD-aminoluciferin luminescence, 60 min; inhibition, % at 12.5 µM;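 active = mean inhibition above about 50%, limit read from the data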;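 note: plate controls were enzyme with DMSO for no effect and wells without caspase-3 for full effect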
Luc interf = interferes with luciferase luminescence in SENP counter-screen; shares compounds with SENP7 block; Pre-incubated SENP8/Z-RLRGG-aminoluciferin, luciferase luminescence interference; inhibition, % at 12.5 µM; actives 39% (n = 6,200);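 active = mean inhibition above about 50% when retested at one dose, limit read from the data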;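 note: plate controls were DMSO wells with completed reaction for no effect and substrate without enzyme for full effect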
Numbers without * were called inactive; . = no result shown. Most compounds without a hit are left out; they make up all but 2.4% or so of the library.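 Rule for the calls, unless noted: active = mean inhibition above about 50% in the one-dose retest (limit read from the data); inactive = the rest.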

SMILES	SENP7 block	SENP8 block-1	Platelet DG rel	SENP8 block-2	SENP6 block	others
Cc1ncsc1C(=O)Nc1nc2c(s1)CC(C)CC2 (configuration not stated)	98.1*	-77.9	22.9	92.1*	96.1*	SENP8 confirm=-4.5;SENP6 confirm=72.4*;SENP7 conf=93.4*;Casp3 select=84.3*;Luc interf=25.6
Nc1c(Cl)ncnc1N/N=C/c1cccc(O)c1	33.5	-197.6	15.4	25.4	56.3*	SENP8 confirm=40.5;SENP6 confirm=35.9;SENP7 conf=70.3*;Casp3 select=67.8*;Luc interf=25.0
Cc1[nH][nH]c(=O)c1C(c1cc2c(cc1Br)OCO2)c1c(C)[nH][nH]c1=O	-0.6	6.7	-2.1	-3.9	13.6
CC(=O)Oc1ccc(C(=O)Nc2ccc3c(c2)OCCO3)cc1	47.4	19.1	16.6	2.3	49.8
Cn1cnnc1SCC(=O)NCCc1ccc(Cl)cc1Cl	-8.6	2.0	-1.5	-11.0	-6.1
CCOC(=O)c1nnn(CC(=O)N2N=C(c3ccccc3)CC2c2ccccc2)c1C(=O)OCC (configuration not stated)	-18.4	6.6	18.6	-7.6	-10.2
CC(=O)c1csc(CS(=O)(=O)c2ccccn2)n1	-7.3	7.3	4.5	-3.5	-12.8
c1ccc(CCNc2ncnc3c2cnn3-c2ccccc2)cc1	-0.1	7.6	-5.5	43.6	57.9*	SENP8 confirm=58.2*;SENP6 confirm=51.2*;SENP7 conf=82.3*;Casp3 select=38.8;Luc interf=37.4
O=C(NNS(=O)(=O)c1ccccc1)c1ccc([N+](=O)[O-])cc1	67.6*	14.3	6.5	-10.2	-3.2	SENP8 confirm=8.4;SENP6 confirm=9.1;SENP7 conf=11.3;Casp3 select=4.4;Luc interf=-2.8
COc1ccc([C@H]2C[C@H](O)[C@@H](n3cc(-c4ccc(F)cc4)nn3)CN2C(=O)C2CCCCC2)cc1	.	22.5	.	.	.
CCc1ccc2c(CC(=O)Nc3cccc(S(=O)(=O)N4CCOCC4)c3)coc2c1	-8.7	-16.1	.	-13.5	-11.0
O=C(c1ccc(N2CCCC2=O)cc1)N1CCN(c2cccc(C(F)(F)F)c2)CC1	2.6	2.3	.	8.4	-0.1
N/C(=N\OC(=O)c1ccccc1Cl)c1ccccc1	98.5*	12.0	40.3	95.2*	94.4*	SENP8 confirm=96.7*;SENP6 confirm=98.7*;SENP7 conf=102.8*;Casp3 select=96.9*;Luc interf=95.6*
Cc1noc(NS(=O)(=O)c2ccc(N/C=C\C(=O)c3cccs3)cc2)c1C	-14.9	-63.1	-3.5	-3.1	15.6
COc1ccc(-c2csc(NC(=O)c3ccc(C(C)(C)C)cc3)c2C(=O)O)cc1	11.3	.	8.2	-1.9	-8.3
COc1cccc(C(=O)Nc2ccc3c(c2)C(=O)NC3=O)c1	55.5*	-355.2	22.4	51.3*	58.0*	SENP8 confirm=-26.6;SENP6 confirm=34.3;SENP7 conf=29.0;Casp3 select=31.4;Luc interf=-3.5
CCOc1cccc(/C=C(\C#N)C(=O)NC2CC2)c1	1.9	-7.4	9.1	4.1	-25.9
Cc1ccc(/C=N/Nc2cccc(C(=O)O)c2)s1	96.5*	-39.1	-6.5	95.8*	94.8*	SENP8 confirm=99.1*;SENP6 confirm=99.6*;SENP7 conf=102.8*;Casp3 select=92.3*;Luc interf=98.5*
COC(=O)C(Cc1c[nH]c2ccccc12)NC(=O)c1ccc2nc[nH]c2c1 (configuration not stated)	-4.0	8.6	.	12.5	-5.6
Oc1cccc(/C=N/Nc2cc(N3CCCC3)nc(N3CCCC3)n2)c1	51.2*	-26.8	5.6	10.0	56.8*	SENP8 confirm=15.9;SENP6 confirm=65.9*;SENP7 conf=27.0;Casp3 select=4.5;Luc interf=11.2
Cc1ccc(Cl)cc1NC1=C/C(=N\S(=O)(=O)c2cccs2)c2ccccc2C1=O	75.7*	84.6*	-2.3	77.7*	75.3*	SENP8 confirm=82.0*;SENP6 confirm=95.5*;SENP7 conf=76.8*;Casp3 select=85.4*;Luc interf=-0.3
COc1ccc2occ(C(=O)c3cccs3)c2c1	52.4*	8.9	0.4	29.7	68.6*	SENP8 confirm=55.6*;SENP6 confirm=57.8*;SENP7 conf=84.3*;Casp3 select=51.6*;Luc interf=62.0*
S=C(Nc1cccnc1)Nc1cccc2cnccc12	85.5*	-54.9	7.8	91.6*	94.5*	SENP8 confirm=20.5;SENP6 confirm=48.2;SENP7 conf=28.4;Casp3 select=4.4;Luc interf=-1.1
O=C(O/N=C1/CCCc2occc21)c1ccccc1	94.6*	25.0	0.4	84.0*	88.6*	SENP8 confirm=-19.9;SENP6 confirm=84.2*;SENP7 conf=98.5*;Casp3 select=91.7*;Luc interf=53.8*
O=C(CSCc1c(F)cccc1Cl)NCc1ccco1	7.3	14.3	3.8	0.2	-2.7
CCC(CC)c1nnc(NC(=O)CSCC(=O)Nc2cc(C)on2)s1	10.9	8.8	2.8	-5.9	-10.4
CN1CCN(c2cc(N3CCN(C(=O)c4ccco4)CC3)c3c4c(onc24)-c2ccccc2C3=O)CC1	21.3	65.0*	8.9	38.2	55.3*	SENP8 confirm=4.2;SENP6 confirm=18.2;SENP7 conf=12.1;Casp3 select=15.6;Luc interf=12.0
